Source: the supplement of paper PMC8728848
Only a selection was taken, and the strongest signals are over-represented in it overall.

How the values were obtained:
Assay in all cases: glycan array binding signal (z-score within array); higher = stronger binding
Conditions in all cases: glycan notation: IUPAC condensed, linker removed
[1] = molecular target: Fuc(a1-2)Gal(b1-4)[Fuc(a1-3)]GlcNAc(b1-3)Gal(b1-4)[Fuc(a1-3)]GlcNAc
How it was run: (§1)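 Negative Z-scores can be read as non-binding. The Z-score is calculated within each array and then averaged across arrays of one protein sequence at different concentrations or buffers and across linkers. Arrays, 3228 in all, were curated from the Consortium for Functional Glycomics database and kept only where the protein sequence was available.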

[2] = molecular target: Fuc(a1-2)[Gal(a1-3)]Gal(b1-4)Glc
How it was run: as §1

Fuc(a1-4)GlcNAc = molecular target: Fuc(a1-4)GlcNAc
How it was run: as §1

[3] = molecular target: Gal(a1-3)[Gal(a1-4)]Gal(b1-4)GlcNAc
How it was run: as §1

[4] = molecular target: Gal(b1-3)GlcNAc(b1-3)Gal(b1-4)GlcNAc
How it was run: as §1

Gal(b1-4)Glc = molecular target: Gal(b1-4)Glc
How it was run: as §1

[5] = molecular target: Gal(b1-4)GlcNAc(b1-2)Man(a1-3)[Gal(b1-4)GlcNAc(b1-2)Man(a1-6)]Man(b1-4)GlcNAc(b1-4)GlcNAc
How it was run: as §1

[6] = molecular target: Gal(b1-4)GlcNAc(b1-3)Gal(b1-4)Glc
How it was run: as §1

[7] = molecular target: Gal(b1-4)GlcNAc(b1-3)[GlcNAc(b1-6)]Gal(b1-4)GlcNAc
How it was run: as §1

[8] = molecular target: Gal3S(b1-3)[Fuc(a1-4)]GlcNAc
How it was run: as §1

Gal3S(b1-4)Glc = molecular target: Gal3S(b1-4)Glc
How it was run: as §1

Gal4S6S(b1-4)GlcNAc = molecular target: Gal4S6S(b1-4)GlcNAc
How it was run: as §1

Gal6S(b1-4)Glc = molecular target: Gal6S(b1-4)Glc
How it was run: as §1

Glc(b1-6)Glc = molecular target: Glc(b1-6)Glc
How it was run: as §1

[9] = molecular target: GlcNAc(b1-2)Gal(b1-3)GalNAc
How it was run: as §1

GlcNAc(b1-3)Gal = molecular target: GlcNAc(b1-3)Gal
How it was run: as §1

GlcNAc(b1-3)GalNAc = molecular target: GlcNAc(b1-3)GalNAc
How it was run: as §1

[10] = molecular target: GlcNAc(b1-3)[GlcNAc(b1-4)][GlcNAc(b1-6)]GlcNAc
How it was run: as §1

[11] = molecular target: GlcNAc(b1-3)[GlcNAc(b1-6)]GlcNAc(b1-4)GlcNAc
How it was run: as §1

[12] = molecular target: Man(a1-3)[Man(a1-6)]Man(a1-6)[Man(a1-3)]Man
How it was run: as §1

[13] = molecular target: Neu5Ac(a2-3)Gal(b1-3)GalNAc(b1-3)Gal(a1-4)Gal(b1-4)Glc
How it was run: as §1

[14] = molecular target: Neu5Ac(a2-3)Gal(b1-3)[Fuc(a1-4)]GlcNAc
How it was run: as §1

[15] = molecular target: Neu5Ac(a2-3)Gal(b1-3)[Fuc(a1-4)]GlcNAc(b1-3)Gal(b1-4)[Fuc(a1-3)]GlcNAc
How it was run: as §1

[16] = molecular target: Neu5Ac(a2-3)Gal(b1-4)GlcNAc(b1-2)Man(a1-3)[Neu5Ac(a2-3)Gal(b1-4)GlcNAc(b1-2)Man(a1-6)]Man(b1-4)GlcNAc(b1-4)GlcNAc
How it was run: as §1

[17] = molecular target: Neu5Ac(a2-3)Gal(b1-4)[Fuc(a1-3)]GlcNAc(b1-3)Gal
How it was run: as §1

[18] = molecular target: Neu5Ac(a2-6)Gal(b1-4)GlcNAc(b1-2)Man(a1-6)[GlcNAc(b1-2)Man(a1-3)]Man(b1-4)GlcNAc(b1-4)GlcNAc
How it was run: as §1

[19] = molecular target: Neu5Ac(a2-6)GalNAc(b1-4)GlcNAc
How it was run: as §1

[20] = molecular target: Neu5Ac9Ac(a2-6)Gal(b1-4)GlcNAc
How it was run: as §1

[21] = molecular target: Neu5Gc(a2-3)Gal(b1-3)[Fuc(a1-4)]GlcNAc
How it was run: as §1

Neu5Gc(a2-6)GalNAc = molecular target: Neu5Gc(a2-6)GalNAc
How it was run: as §1

B1: E-Selectin (Homo sapiens), P16581 (protein)
chain: MIASQFLSALTLVLLIKESGAWSYNTSTEAMTYDEASAYCQQRYTHLVAIQNKEEIEYLNSILSYSPSYYWIGIRKVNNVWVWVGTQKPLTEEAKNWAPGEPNNRQKDEDCVEIYIKREKDVGMWNDERCSKKKLALCYTAACTNTSCSGHGECVETINNYTCKCDPGFSGLKCEQIVNCTALESPEHGSLVCSHPLGNFSYNSSCSISCDRGYLPSSMETMQCMSSGEWSAPIPACNVVECDAVTNPANGFVECFQNPGSFPWNTTCTFDCEEGFELMGAQSLQCTSSGNWDNEKPTCKAVTCRAVRQPQNGSVRCSHSPAGEFTFKSSCNFTCEEGFMLQGPAQVECTTQGQWTQQIPVCEAFQCTALSNPERGYMNCLPSASGSFRYGSSCEFSCEQGFVLKGSKRLQCGPTGEWDNEKPTCEAVRCDAVHQPPKGLVRCAHSPIGEFTYKSSCAFSCEEGFELHGSTQLECTSQGQWTEEVPSCQVVKCSSLAVPGKINMSCSGEPVFGTVCKFACPEGWTLNGSAARTCGATGHWSGLLPTCEAPTESNIPLVAGLSAAGLSLLTLAPFLLWLRKCLRKAKKFVPASSCQSLESDGSYQKPSYIL
glycan array binding signal (z-score) [1]: -0.198 | glycan array binding signal (z-score) [2]: -0.226 | glycan array binding signal (z-score) (Fuc(a1-4)GlcNAc): -0.173 | glycan array binding signal (z-score) [3]: -0.265 | glycan array binding signal (z-score) [4]: -0.181 | glycan array binding signal (z-score) (Gal(b1-4)Glc): -0.251 | glycan array binding signal (z-score) [5]: -0.189 | glycan array binding signal (z-score) [6]: -0.075 | glycan array binding signal (z-score) [7]: -0.027 | glycan array binding signal (z-score) [8]: 1.21 | glycan array binding signal (z-score) (Gal3S(b1-4)Glc): -0.07 | glycan array binding signal (z-score) (Gal4S6S(b1-4)GlcNAc): 0.276 | glycan array binding signal (z-score) (Gal6S(b1-4)Glc): -0.044 | glycan array binding signal (z-score) (Glc(b1-6)Glc): -0.134 | glycan array binding signal (z-score) [9]: -0.209 | glycan array binding signal (z-score) (GlcNAc(b1-3)Gal): -0.024 | glycan array binding signal (z-score) (GlcNAc(b1-3)GalNAc): -0.266 | glycan array binding signal (z-score) [10]: -0.261 | glycan array binding signal (z-score) [11]: -0.105 | glycan array binding signal (z-score) [12]: -0.209 | glycan array binding signal (z-score) [13]: -0.173 | glycan array binding signal (z-score) [14]: 9.04 | glycan array binding signal (z-score) [15]: 3.76 | glycan array binding signal (z-score) [16]: -0.122 | glycan array binding signal (z-score) [17]: 3.07 | glycan array binding signal (z-score) [18]: -0.282 | glycan array binding signal (z-score) [19]: -0.117 | glycan array binding signal (z-score) [20]: -0.181 | glycan array binding signal (z-score) [21]: 12.1 | glycan array binding signal (z-score) (Neu5Gc(a2-6)GalNAc): -0.239
